High-throughput results from PubChem.
Abeta rescue: A-beta toxicity reversal in yeast; yeast expressing A-beta42, growth rescue, OD600, 48 h; response scale: 0% DMSO, 100% iron-clioquinol control; Potency, µM (top dose mostly 46.1 µM), actives largely listed as activators; hit rate 0.063% among 410,000; AID 1347071; further: nearly all actives have a fitted effect of over 55% in size
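Yeast growth medium received pinned compounds, then yeast cells expressing toxic A-beta were added; plates incubated at 30 C for 48 hr. Growth read as absorbance at 600 nm, normalized to DMSO and equimolar FeCl3 plus clioquinol controls.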
TDP43 rescue: inhibitors of TDP-43 toxicity in yeast; TDP-43 expressing yeast growth rescue, BacTiter-Glo, 24 h; Potency, µM (series often up to 46.1 µM), most hits filed as activators; hit rate 1.8% among 410,000; AID 652104; further: nearly all actives have a fitted effect of over 50% in size
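Cell-based yeast growth screen: TDP-43 expression induced in galactose, inoculum OD600=0.02 after raffinose pregrowth to mid-log. Read-out BacTiter-Glo luminescence at 24 hr, 30 deg C; inhibition of toxicity seen as signal increase.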
CCT chaperon mod: changes cytosolic chaperonin activity. purified chaperonin ATPase assay, HTRF ADP detection, 30 min. AID 651819. activity change, % (no concentration beside the values), hits read low. hit rate 0.3% among 360,000; in the data active means activity change below about -30%
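Nucleotide hydrolysis assay: TRiC at 20–40 nM final (set by batch activity) with 10 uM ATP, 30 min at 37 °C, in presence of 76 uM compound. Detection by competitive ADP HTRF, 30 min ambient.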
Mm-Cpn inhibitor: blocks the Methanococcus maripaludis chaperonin Mm-Cpn. purified Mm-Cpn ATPase, ADP Transcreener TR-FRET. Potency, µM (titrated, usually from 76.9 µM), actives largely listed as inhibitors. hit rate 0.031% among 330,000. AID 504842; further: nearly all actives have a fitted effect of over 80% in size
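25 nM Mm-CPN + cpd, 10 min 37°C; + 10 uM ATP, 30 min 37°C; buffer 30 mM Tris pH 7.4, 100 mM KCl, 5 mM MgCl2, 1 mM DTT; Transcreener ADP HTRF detection 30 min RT.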
aSyn rescue: rescues yeast growth from alpha-synuclein toxicity; Yeast expressing alpha-synuclein, growth rescue, BacTiter-Glo, 24 h; Potency, µM (highest dose often 46.1 µM), usual class: activators; hit rate 0.14% among 370,000; further: nearly all actives have a fitted effect of over 65% in size
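Rescue of yeast growth: cells expressing toxic alpha-synuclein, induced in galactose at OD600 0.02, incubated with compound 24 h at 30 C. ATP luminescence quantified growth; inhibitors of toxicity appear as activators.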
FUS yeast rescue: FUS proteinopathy suppression in yeast; S. cerevisiae FUS-expressing, growth rescue, OD600, 24 h; Potency, µM (series often up to 76.6 µM), usual class: activators; hit rate 0.24% among 390,000; further: nearly all actives have a fitted effect of over 55% in size
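FUS-expressing yeast, raffinose-pregrown, induced in 2% galactose minimal medium at OD 0.005; compounds in a dilution series, 24hr at 30C. Growth restoration read as absorbance at 600 nm. CP55940 positive control, DMSO negative.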
Large screens that a line does not name were inactive. An excerpt weighted towards active compounds, which were near 2.3% of everything screened. Unless noted, the call rests on the fitted dose curve; in most records, active means well fitted curve in the direction sought with a large enough effect; inconclusive means small, poorly fitted or top-dose-only effect, or another doubt; inactive means no such curve, though single readings can be large; an effect the other way counts as inactive or inconclusive.

C=CCSc1nnc(CCCCCN2C(=O)c3cccc4cccc(c34)C2=O)o1	TDP43 rescue 22µM
O=C(Nc1nnc(-c2ccco2)o1)c1ccc(Cl)cc1	Abeta rescue inconclusive, TDP43 rescue inconclusive, aSyn rescue 11µM
CC(C)C(O)(C#CCN1CCCCCC1)c1ccccc1 (stereo not given)	CCT chaperon mod -38
CC/C=C\[C@H](O)[C@H](O)C1=C(C)C(=O)[C@]2(O1)C(=O)N[C@@](OC)(C(=O)c1ccccc1)[C@@H]2O	none (no result: Abeta rescue, TDP43 rescue, CCT chaperon mod, Mm-Cpn inhibitor, aSyn rescue)
O=S(=O)(c1ccc(F)cc1)N1CCN(c2nc(-c3cccs3)nc3ccccc23)CC1	none (no result: Abeta rescue, TDP43 rescue, CCT chaperon mod, Mm-Cpn inhibitor, FUS yeast rescue)
CC1(Cc2cccc(C(F)(F)F)c2)C(=O)Nc2c(Cl)ccc(Cl)c21 (stereo not given)	none (no result: Mm-Cpn inhibitor)
O=C(Nc1cc(C(F)(F)F)ccc1-n1cncn1)c1ccc([N+](=O)[O-])o1	TDP43 rescue 14µM
O=C(CSc1nc2ccccc2o1)Nc1ccccc1N1CCOCC1	none
C(=N\Nc1nncc2ccccc12)/c1cccnc1	none (no result: Abeta rescue, TDP43 rescue, CCT chaperon mod, Mm-Cpn inhibitor, aSyn rescue)
COc1ccc(/C(N)=N/OC(=O)C2CCCCC2)cc1OC	none
Fc1cccc(Cl)c1CSc1nnc(-c2ccncc2)o1	TDP43 rescue 12.6µM
Cc1ccccc1C1C(C#N)=C2NC(=O)c3c(sc4c3CCCCC4)N2C2=C1C(=O)CC(C)(C)C2 (stereo not given)	none (no result: Abeta rescue, TDP43 rescue, CCT chaperon mod, aSyn rescue, FUS yeast rescue)
CC(C)C(=O)N1CCN(c2ccc([N+](=O)[O-])c(NC(C)c3ccccc3)c2)CC1 (stereo not given)	TDP43 rescue 20µM, FUS yeast rescue inconclusive
COCC(=O)N[C@H]1C[C@@H]2O[C@H](CO)CC[C@@H]2O[C@@H]1CCc1ccc(-c2ccccc2)cc1	none (no result: Abeta rescue, TDP43 rescue, CCT chaperon mod, Mm-Cpn inhibitor, aSyn rescue)
CCCCOCCCNC(=O)C[C@H]1C[C@@]2(C(=O)OCC)CCCC3=C2N(CCC3)C1=O	none (no result: Abeta rescue, TDP43 rescue, CCT chaperon mod, Mm-Cpn inhibitor, aSyn rescue)
O=C(N/N=C/c1c[nH]c2ccccc12)c1cccc(Cl)c1	none
O=C(O)c1ccc(N/N=C/C=C/c2ccccc2)cc1	TDP43 rescue 3.5µM
Cc1ccc(-c2nc3sccn3c2Nc2ccccc2C)cc1	TDP43 rescue 35µM, FUS yeast rescue inconclusive (no result: CCT chaperon mod, Mm-Cpn inhibitor, aSyn rescue)
COc1ccc(CC(=O)O/N=C(\N)Cc2ccc(OC)cc2)cc1	TDP43 rescue 11µM
COc1ccc(CNc2nc(N)nc3nc[nH]c23)cc1	none (no result: Abeta rescue, TDP43 rescue, CCT chaperon mod, Mm-Cpn inhibitor, FUS yeast rescue)
CC(=O)c1ccc(C(=O)Nc2nnc(-c3ccc(Cl)cc3)o2)cc1	Abeta rescue 6.3µM, TDP43 rescue 10µM, aSyn rescue 3.2µM
CN(C(=O)Cc1c(C(=O)O)n(C)c2ccccc12)c1ccc(Cl)cc1	none
CCOC(=O)c1cc(C(C)(C)C)oc1CNC(=O)c1c(C)oc2c1CCCC2	CCT chaperon mod -54
CN(CCO)c1nc(-c2cccs2)nc2ccccc12	none (no result: Abeta rescue, TDP43 rescue, CCT chaperon mod, Mm-Cpn inhibitor, FUS yeast rescue)
Clc1ccccc1-c1nc2ccccc2c2nncn12	TDP43 rescue 40µM
COc1ccc(-c2nnc(SCC(=O)NN=C(C)c3cccc4ccccc34)n2-c2ccccc2)cc1	none (no result: Abeta rescue, TDP43 rescue, CCT chaperon mod, Mm-Cpn inhibitor, aSyn rescue)
COc1ccc(-n2c(SCC(=O)NC3CCCCCC3)nnc2-c2ccncc2)cc1	none (no result: Abeta rescue, TDP43 rescue, CCT chaperon mod, Mm-Cpn inhibitor, aSyn rescue)
CCCN1CNc2c(c(=O)[nH]c(=S)n2CCc2ccc(Cl)c(Cl)c2)C1	none (no result: Abeta rescue, TDP43 rescue, CCT chaperon mod, Mm-Cpn inhibitor, FUS yeast rescue)
COC1=C[C@H](C(=O)NCc2ccccn2)[C@H](C)[C@@H](c2ccccc2)CC1=O	none (no result: Abeta rescue, TDP43 rescue, CCT chaperon mod, Mm-Cpn inhibitor, aSyn rescue)
CCOC(=O)c1cnc(-n2nc(C)cc2C)[nH]c1=O	Abeta rescue inconclusive, TDP43 rescue inconclusive, aSyn rescue 22µM
Cc1cc(Nc2ccccc2F)n2nc(Cc3ccc(Cl)cc3)nc2n1	none (no result: CCT chaperon mod, Mm-Cpn inhibitor, aSyn rescue)
COc1ccc(C(=O)Nc2ccc(S(=O)(=O)Nc3nccnc3OC)cc2)cc1	TDP43 rescue 0.316µM
CSc1nc(N2CCN(c3ccccc3Cl)CC2)c2ccccc2n1	TDP43 rescue 13µM
Cc1cccc(OCCCCn2nnc3sc4c(c3c2=O)CCC(C)C4)c1 (stereo not given)	none (no result: CCT chaperon mod, Mm-Cpn inhibitor, aSyn rescue)
Cc1ccc(-c2nc3ccc(C)cn3c2Cc2cccc(Cl)c2)cc1	none (no result: Mm-Cpn inhibitor)
COc1cccc(C(=O)Nc2ccccc2N2CCOCC2)c1	TDP43 rescue 13µM
CC(Nc1cc(N2CCN(C(=O)C(C)(C)C)CC2)ccc1[N+](=O)[O-])c1ccccc1 (stereo not given)	TDP43 rescue 20µM, FUS yeast rescue inconclusive
COc1ccccc1Nc1ncccc1[N+](=O)[O-]	CCT chaperon mod -49
COc1ccc(-n2c(COc3ccccc3)nnc2SCC(=O)Nc2ccc(OCc3ccccc3)cc2)cc1	none (no result: Abeta rescue, TDP43 rescue, CCT chaperon mod, Mm-Cpn inhibitor, aSyn rescue)
COC(=O)[C@@]12CCCCC=C1N(CCc1ccc(Cl)cc1)C(=O)[C@H]2CC(=O)NCCCCc1ccccc1	none (no result: Abeta rescue, TDP43 rescue, CCT chaperon mod, Mm-Cpn inhibitor, aSyn rescue)
COc1ccc(S(=O)(=O)N2CCN(c3nc(-c4cccs4)nc4ccccc34)CC2)cc1OC	none (no result: Abeta rescue, TDP43 rescue, CCT chaperon mod, Mm-Cpn inhibitor, FUS yeast rescue)
O=C(CN1CCN(C(=O)c2c(F)cccc2F)CC1)Nc1ccccc1C(F)(F)F	TDP43 rescue 16µM
COc1ccc(C(=O)C[n+]2ccc(Cl)c3ccc(Cl)cc32)cc1	none (no result: Abeta rescue, TDP43 rescue, CCT chaperon mod, Mm-Cpn inhibitor, FUS yeast rescue)
COC(=O)C(CCSC)NC(=O)Cn1ncc2c([nH]c3ccccc32)c1=O (stereo not given)	none (no result: CCT chaperon mod, Mm-Cpn inhibitor, aSyn rescue)
